Measurements: PubChem BioAssay (Tox21)
Results filed as inconclusive are left out. Calls of active or inactive are those of the source. Calls come from the whole dose curve.

test: qHTS assay to identify small molecule agonists or antagonists of the thyroid stimulating hormone receptor (TSHR) signaling pathway - wild type cell line counter screen (AID 1259384); details: HEK293 wild type, cAMP HTRF counter-screen; series mostly up to 92.4 µM
Excerpt: U.S. Tox21 Program National Center for Advancing Translational Sciences [NCATS] NIH Chemical Genomics Center [NCGC] U.S. Environmental Protection Agency [EPA] National Institutes of Environmental Health Sciences [NIEHS] National Toxicology Program [NTP] U.S. Food and Drug Administration [FDA] Tox21 Assay Overview: TSHR is the receptor for thyrotropin (thyroid stimulating hormone or TSH), a member of the glycoprotein hormone family. TSH is released by the anterior pituitary gland and is the main regulator of thyroid gland growth and development. Upon binding circulating thyrotropin, a G-protein signal cascade activates adenylyl cyclase and […] cAMP concentration is increased. cAMP is a key second messenger involved extensively in cellular signal transduction pathways associated with the majority of G-protein coupled receptors (GPCRs). The activation of these GPCRs by neurotransmitters, lipids, nucleotides, peptides and hormones results in the activation or the inhibition of plasma membrane-bound adenylate cyclase through heterotrimeric G-proteins. A cell-based TSHR-Hek293 assay can be used to identify TSHR agonists. To eliminate the false positive compounds identified from screening a cell-based TSHR-Hek293 cell line, cAMP assay in a wild type Hek293 cells was used as a counter screening.
Tox21 Assay Protocol Summary: Hek293 cells (wild type) were dispensed at 800 cells/4 uL/well in 1536-well white plates using a Multidrop dispenser. After the assay plates were incubated at a 37 C/5% CO2 incubator for 18 hrs, 23 nL of compounds dissolved in DMSO, positive controls or DMSO only was transferred to the assay plate by a pin tool, followed by 1 ul medium containing Ro20-1724. After 30 min of incubation at room temperature, 2.5 ul/well of cAMP-d2 and 2.5 ul/well of anti-cAMP-cryptate were added respectively into the assay plates using a Flying Reagent Dispenser. The plates were incubated at room temperature for 1 hr. The fluorescence intensity in the plates was measured using an Envision plate reader. Each test compound was measured at 15 concentrations and in triplicates.

| Compound | outcome |
| --- | --- |
| CCOCC(=O)O | inactive |
| C=C(C)C(=O)OCC(C)C | inactive |
| C[C@]12CCC(=O)C=C1CC[C@@H]1[C@@H]2[C@@H](O)C[C@@]2(C)[C@H]1CC[C@]2(O)C(=O)CO | inactive |
| O=S(=O)(O)c1ccccc1 | inactive |
| CCCCCCCCCCN | inactive |
| CCCCCC(=O)O | inactive |
| Nc1ccc(Cl)c(N)c1 | inactive |
| CC(C)OC(=O)COc1ccc(Cl)cc1Cl | inactive |
| Cc1ccc(S(=O)(=O)N=C=O)cc1 | inactive |
| COC(=O)c1cccnc1 | inactive |
| CCNc1cccc(C)c1 | inactive |
| OC1C(O)C(O)C(O)C(O)C1O (stereo not given) | inactive |
| C=Cc1ccc(C)cc1 | inactive |
| CC(=O)CC(C)(C)O | inactive |
| COC(=O)CCCC(=O)OC | inactive |
| COc1ccccc1OCC(O)CO (stereo not given) | inactive |
| COCCCN | inactive |
| c1ccc2c(c1)Cc1ccccc1-2 | inactive |
| CCCCC(C=O)CC (stereo not given) | inactive |
| O=C(O)c1ccccc1C(=O)O | inactive |

| Compound | outcome |
| --- | --- |
| Cc1ccc2ncccc2c1 | inactive |
| CC1(C)S[C@@H]2[C@H](NC(=O)COc3ccccc3)C(=O)N2[C@H]1C(=O)O | inactive |
| CC(=O)OCCOC(C)=O | inactive |
| CCCCCCC=O | inactive |
| CCOC(=O)c1ccc(N)cc1 | inactive |
| COc1cc(OC)c(C(=O)CCCN2CCCC2)c(OC)c1 | inactive |
| CCc1ccccc1CC | inactive |
| CCCCOC(=O)c1ccc(N)cc1 | inactive |
| CC(=O)c1ccc(O)cc1 | inactive |
| CC(C)(Oc1ccc(CCNC(=O)c2ccc(Cl)cc2)cc1)C(=O)O | inactive |
| Clc1ccccn1 | inactive |
| CCCCCCCO | inactive |
| CCCCCCCCCCCC(=O)OC | inactive |
| CCOCCOCCOCCO | inactive |
| Cc1ccc([N+](=O)[O-])cc1S(=O)(=O)O | inactive |
| CC(C)CCCCCCCOC(=O)CCCCC(=O)OCCCCCCCC(C)C | inactive |
| C=CC(C)CCCC(C)(C)O (stereo not given) | inactive |
| CCNC(=S)NCC | inactive |
| C[C@]12CC[C@@H]3c4ccc(O)cc4CC[C@H]3[C@@H]1C[C@@H](O)[C@@H]2O | inactive |
| N#Cc1ccccc1 | inactive |
